Several values for one entry are separate records, joined by “and”; a condition that tells them apart may be missing. Equal entries are not always repeated. Hit rate of the full screen: of about 5,500 compounds, about 2,000 (36%) were called active. Roughly 18% stayed inconclusive and do not appear here. Rule as the data show it: active = normalized growth mostly below about 0.91 (no sharp cut-off); inconclusive = no clear call, values can overlap the other calls; inactive = mostly above about 0.92. The list shows a part of the results.
Test: chemical genetic growth profiling, strain panel (AID 1159580);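 also: tested at 20 µM; growth read once vehicle control cultures reached saturation at 30 °C; 1 = growth at the plate median or of vehicle wells; lower values mean less growth of the strain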
Conditions: S. cerevisiae deletion strains, growth OD

Measured: normalized growth

COc1ccc2cc([C@H](C)CO)ccc2c1
inactive: locus YAL013W, strain DEP1, stronger effect = lower value 0.982 | locus YAL021C, strain ccr4, stronger effect = lower value 1.04 | locus YAL026C, strain drs2, stronger effect = lower value 1.01 | locus YAL030W, strain snc1, stronger effect = lower value 1 | locus YBL061C, strain skt5, stronger effect = lower value 1.01 | locus YBR009C, strain hhf1, stronger effect = lower value 1.01 | locus YBR021W, strain FUR4, stronger effect = lower value 1.02 | locus YBR023C, strain chs3, stronger effect = lower value 1.01 | locus YBR171W, strain sec66, stronger effect = lower value 1.01 | locus YBR229C, strain ROT2, stronger effect = lower value 0.947 | locus YBR231C, strain swc5, stronger effect = lower value 1.07 | locus YBR279W, strain paf1, stronger effect = lower value 1.01 | locus YCL011C, strain gbp2, stronger effect = lower value 1.01 | locus YCL016C, strain dcc1, stronger effect = lower value 1.01 | locus YCL029C, strain bik1, stronger effect = lower value 0.976 | locus YCL061C, strain MRC1, stronger effect = lower value 1.02 | locus YCL069W, strain vba3, stronger effect = lower value 1.01 | locus YCR088W, strain abp1, stronger effect = lower value 0.936 | locus YDL005C, strain med2, stronger effect = lower value 1.02 | locus YDL035C, strain GPR1, stronger effect = lower value 0.955 | locus YDL040C, strain nat1, stronger effect = lower value 1.01 | locus YDL074C, strain BRE1, stronger effect = lower value 0.996 | locus YDL101C, strain DUN1, stronger effect = lower value 0.989 | locus YDL134C, strain PPH21, stronger effect = lower value 0.98 | locus YDL185W, strain tfp1, stronger effect = lower value 0.962 | locus YDL192W, strain arf1, stronger effect = lower value 0.966 | locus YDR001C, strain nth1, stronger effect = lower value 1.01 | locus YDR069C, strain doa4, stronger effect = lower value 1.02 | locus YDR101C, strain arx1, stronger effect = lower value 0.976 | locus YDR137W, strain rgp1, stronger effect = lower value 1.03 | locus YDR150W, strain NUM1, stronger effect = lower value 0.974 | locus YDR159W, strain sac3, stronger effect = lower value 1 | locus YDR162C, strain NBP2, stronger effect = lower value 0.961 | locus YDR195W, strain ref2 1.04 | locus YDR297W, strain sur2, stronger effect = lower value 1.01 | locus YDR318W, strain mcm21, stronger effect = lower value 0.98 | locus YDR334W, strain swr1, stronger effect = lower value 1.03 | locus YDR335W, strain msn5, stronger effect = lower value 1.02 | locus YDR388W, stronger effect = lower value 0.983 | locus YDR392W, strain spt3, stronger effect = lower value 1.03 | locus YDR502C, strain sam2, stronger effect = lower value 0.95 | locus YEL003W, strain gim4, stronger effect = lower value 1.01 | locus YEL037C, strain rad23, stronger effect = lower value 1.01 | locus YEL061C, strain CIN8 (second series), stronger effect = lower value 1.01 | locus YEL061C, strain CIN8, stronger effect = lower value 0.987 | locus YER015W, strain faa2, stronger effect = lower value 1.01 | locus YER016W, strain bim1, stronger effect = lower value 1.01 | locus YER110C, stronger effect = lower value 0.954 | locus YER111C, strain swi4, stronger effect = lower value 1.02 | locus YER155C, strain BEM2 (second series), stronger effect = lower value 1.01 | locus YER155C, strain BEM2, stronger effect = lower value 1.01 | locus YER167W, strain BCK2, stronger effect = lower value 0.975 | locus YFR010W, strain ubp6, stronger effect = lower value 1.02 | locus YGL078C, strain dbp3, stronger effect = lower value 0.982 | locus YGL086W, strain mad1, stronger effect = lower value 0.984 | locus YGL167C, strain pmr1, stronger effect = lower value 1.01 | locus YGL173C, strain kem1, stronger effect = lower value 1 | locus YGL227W, strain vid30, stronger effect = lower value 1 | locus YGL240W, strain doc1, stronger effect = lower value 1.01 | locus YGL248W, strain PDE1, stronger effect = lower value 0.98 | locus YGL253W, strain hxk2, stronger effect = lower value 1.03 | locus YGR078C, strain PAC10, stronger effect = lower value 0.987 | locus YGR135W, strain pre9, stronger effect = lower value 0.949 | locus YGR229C, strain SMI1, stronger effect = lower value 0.979 | locus YGR252W, strain gcn5, stronger effect = lower value 0.894 | locus YHR013C, strain ard1, stronger effect = lower value 1.07 | locus YHR027C, strain rpn1, stronger effect = lower value 1.01 | locus YHR030C, strain SLT2, stronger effect = lower value 0.985 and 0.928 | locus YHR079C, strain IRE1 (second series), stronger effect = lower value 0.979 | locus YHR079C, strain IRE1, stronger effect = lower value 0.95 | locus YHR094C, strain hxt1, stronger effect = lower value 0.981 | locus YHR129C, strain ARP1, stronger effect = lower value 0.995 | locus YHR142W, strain chs7, stronger effect = lower value 1.02 | locus YHR200W, strain rpn10, stronger effect = lower value 0.973 | locus YIL066C, strain RNR3, stronger effect = lower value 0.969 | locus YIL073C, strain SPO22, stronger effect = lower value 0.954 | locus YIL125W, strain kgd1, stronger effect = lower value 0.974 | locus YIR030C, strain dcg1, stronger effect = lower value 0.975 | locus YJL092W, strain hpr5, stronger effect = lower value 1.01 | locus YJL095W, strain BCK1 (second series), stronger effect = lower value 1 | locus YJL095W, strain BCK1, stronger effect = lower value 0.996 and 0.935 | locus YJL115W, strain asf1, stronger effect = lower value 1.02 | locus YJL129C, strain trk1, stronger effect = lower value 1.02 | locus YJL134W, strain LCB3, stronger effect = lower value 0.984 | locus YJL154C, strain vps35, stronger effect = lower value 1.01 | locus YJL164C, strain tpk1, stronger effect = lower value 1.01 | locus YJL166W, strain qcr8, stronger effect = lower value 1.01 | locus YJL168C, strain set2, stronger effect = lower value 0.982 | locus YJL187C, strain SWE1 (second series), stronger effect = lower value 0.982 | locus YJL187C, strain SWE1, stronger effect = lower value 1.01 | locus YJR043C, strain POL32, stronger effect = lower value 0.994
